Screens deposited in PubChem BioAssay by National Center for Advancing Translational Sciences (NCATS).
RORg inh – qHTS for inhibitors of ROR gamma transcriptional activity; Nuclear receptor ROR-gamma (Mus musculus), P51450; Drosophila S2 Gal4-RORgamma UAS-luciferase reporter, 20 h; Potency, µM (doses to about 53.6 µM), for inactives: at the highest dose activity change, negative = inhibition, usual class: inhibitors; hit rate 5.4% among 310,000; AID 2551, 2010; further: potency means the concentration at half of the fitted maximal effect; on the % scale 0 is the no-effect control and ±100 the full control effect; nearly all actives have a fitted effect of over 60% in size
Target sequence (P51450 whole entry, looked up, the tested form may be a part): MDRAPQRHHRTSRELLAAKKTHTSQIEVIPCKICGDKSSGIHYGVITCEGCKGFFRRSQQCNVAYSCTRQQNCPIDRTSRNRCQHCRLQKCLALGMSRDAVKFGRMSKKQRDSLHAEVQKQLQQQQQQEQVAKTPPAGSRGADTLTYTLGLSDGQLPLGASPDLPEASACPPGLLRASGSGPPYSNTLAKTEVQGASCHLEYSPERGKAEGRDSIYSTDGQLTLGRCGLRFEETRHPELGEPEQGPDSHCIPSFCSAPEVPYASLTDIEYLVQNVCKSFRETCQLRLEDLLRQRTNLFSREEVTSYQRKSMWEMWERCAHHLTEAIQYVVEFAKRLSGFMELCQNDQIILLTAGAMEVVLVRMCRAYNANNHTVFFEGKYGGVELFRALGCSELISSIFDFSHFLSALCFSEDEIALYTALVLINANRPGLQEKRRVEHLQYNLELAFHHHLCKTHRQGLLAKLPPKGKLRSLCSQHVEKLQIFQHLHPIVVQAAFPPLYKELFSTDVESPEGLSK
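In this cell-based reporter format, copper sulfate (700 uM final) drives Gal4–ROR gamma fusion expression from a metallothionein promoter in Drosophila Schneider cells; compounds preincubated 1 hr, reporter read after 20 hr at ambient temperature.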
Giardia kill – Small Molecules that selectively kill Giardia lamblia: qHTS. Giardia lamblia trophozoite viability. activity change, % at 7.66 µM, hits read low. AID 540267, 2011. hit rate 0.15% among 340,000; in the data active means activity change below about -80%; inconclusive means between about -30% and that limit;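 further: parasites exposed to compound for two days anaerobically before the ATP read; on the % scale 0 is the no-effect control and ±100 the full control effect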
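Anaerobic 48 hrs incubation at 37 deg C of 100 trophozoites/well with test compounds; ATPLite 1-Step luminescence, 15-30 min RT, reports cellular ATP as viability.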
SW480 rerep – A quantitative high throughput screen for small molecules that induce DNA re-replication in SW480 colon adenocarcinoma cells; SW480 DNA re-replication, Hoechst DNA content imaging, 48 h; Potency, µM (doses to about 46.1 µM), for the others: at the top dose re-replication activation, hits mostly activators; hit rate 1.8% among 340,000; AID 624297, 2012; further: potency means the concentration at half of the fitted maximal effect; % of control where 0% means no effect; nearly all actives have a fitted effect of over 55% in size
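Cells (250 per well) received 23 nL compound or DMSO by pin tool and were kept 48 hr at 37 C, 5% CO2. Nuclei were then stained with Hoechst for 40 min and scanned for DNA content.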
Chronic BCR inh – qHTS Assay to Find Inhibitors of Chronic Active B-Cell Receptor Signaling. ABC-DLBCL IkBa-CBG/CBR reporter, luminescence ratio, 4 h. Potency, µM (doses to about 46.1 µM), inactives show at the highest dose activity change, negative = inhibition, hits mostly inhibitors. hit rate 0.05% among 340,000; active means well fitted inhibition curve with a large enough effect in the signal ratio, with a control signal flat, not every such curve was filed as active; inconclusive means small, poorly fitted or top-dose-only effect, or effect the other way, or a change in a side signal; the % refers to the signal ratio;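 further: potency means the concentration at half of the fitted maximal effect; plate controls were basal doxycycline-induced cells for no effect and cells given 10 µM MG132 for full effect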
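TMD8 ABC-DLBCL cells carrying doxycycline-inducible green luciferase fused to IkappaBalpha plus unfused red luciferase were exposed to compounds (up to 46 uM) for 4 hrs at 37C. Activity came from the overlap-corrected green/red luminescence ratio.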
Gal4-VP16 FLuc – VP16 counterscreen qHTS for inhibitors of ROR gamma transcriptional activity; hit rate 3.5% among 310,000; Drosophila S2 Gal4-VP16 UAS-luciferase, luminescence, 20 h; AID 2546, 2010; Potency, µM (top dose mostly 53.6 µM), inactives show top-dose activity, negative = inhibition, usual class: inhibitors;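 further: Gal4-VP16 expression switched on by copper sulfate through the metallothionein promoter; potency means the concentration at half of the fitted maximal effect; on the % scale 0 is the no-effect control and ±100 the full control effect; nearly all actives have a fitted effect of over 50% in size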
MCF10A rereplic – A quantitative high throughput screen for small molecules that induce DNA re-replication in MCF 10a normal breast cells. MCF 10A DNA re-replication, Hoechst nuclear intensity, 48 h. Potency, µM (top dose mostly 46.1 µM), inactives show at the highest dose activity, positive = re-replication, most hits filed as activators. hit rate 2.9% among 350,000; further: potency means the concentration at half of the fitted maximal effect; % of control where 0% means no effect; nearly all actives have a fitted effect of over 50% in size
* = called active by the depositor; ? = inconclusive; / = no result shown; [ ] = remark or other dose. Hits are enriched below; roughly 8.3% of the tested compounds scored in any of these assays. Unless noted, the call rests on the fitted dose curve; in most records, active means well fitted curve in the direction sought with a large enough effect; inconclusive means small, poorly fitted or top-dose-only effect, or another doubt; inactive means no such curve, though single readings can be large; an effect the other way counts as inactive or inconclusive.

SMILES	RORg inh	Giardia kill	SW480 rerep	Chronic BCR inh	Gal4-VP16 FLuc	MCF10A rereplic
Cc1c(C(=O)NCc2ccc(F)cc2)c(-c2ccccc2)nn1-c1ccccc1	-22.2%	-15.8	-2.7%[9.22 µM]	6.6%	5.3%	?
NS(=O)(=O)c1ccc(N2N=C(c3ccccc3)CC2c2ccccc2Br)cc1 (stereo not drawn)	/	23.1	11.6µM*	5.7%	/	?
O=C(N/N=C/c1c(O)n(-c2ccc(Cl)cn2)c(=O)c2ccccc12)c1ccncc1	-14.5%	-5.1	-5.4%	0.7%	-17.8%	2.7%
CCN1C(=O)CS/C1=N\S(=O)(=O)c1ccc(Cl)cc1	5.0%	3.6	-2.5%	-1.1%	-6.8%	-2.1%
CC(C)NC(=O)C(Cc1ccccc1)N1C(=O)c2ccccc2C1=O (stereo not drawn)	11.2%	9.8	-1.0%	12.4%	-1.9%	15.6%
Cc1ccc(C(=O)COC(=O)COc2ccccc2C)cc1	1.9%	-9.4	-4.0%	4.6%	-6.1%	2.0%
CCC(C)Sc1nnc(CNC(=O)C23CC4CC(CC(C4)C2)C3)n1C1CCCCC1 (stereo not drawn)	11.2µM*	5.4	19.4%	17.9%	?	?
O=C(N/N=C/c1cc(Br)c(O)c(Br)c1)c1cc2c(ccc3ccccc32)o1	?	5.9	?	?	?	8.2µM*
CC(c1ccccc1)N1C(=O)/C(=C/c2ccncc2)SC1=S (stereo not drawn)	?	10.3	16.4µM*	?	15.8µM*	16.4µM*
CC(C)=N/N=C1/NC(=O)C(c2ccccc2)S1 (stereo not drawn)	/	-0.2	-3.0%	/	/	-4.9%
CCCCOc1ccc(C(=O)NCC(=O)NCCCn2nc(C)cc2C)cc1	/	?	6.4%	?	/	0.8%
COc1ccc(/C=C(\NC(=O)c2ccccc2)C(=O)N/N=C/c2ccncc2)cc1	30.0%	8.5	12.5%	4.5%	-1.2%	19.6%
CSc1ccc(Cl)c(C(=O)N2CCN(c3ncccn3)CC2)c1	/	6.8	-12.6%	-0.4%	/	1.4%
O=C(Nc1ccccc1C(=O)Nc1nnc(C(F)(F)F)s1)c1ccccc1	4.47µM*	-18.7	-56.7%	?	5.01µM*	?
CCOc1ccc(C(C)=O)cc1COC(=O)c1cc([N+](=O)[O-])ccc1N1CCOCC1	/	-9.6	-2.0%	?	/	9.6%
COc1ccc(N2CCN(C(=O)Cn3nnc(-c4ccccc4N)n3)CC2)cc1	11.1%	9.6	-4.0%	?	3.5%[10 µM]	0.0%
C/C(=N\NC(=O)c1ccccc1)c1c(C)[nH]n(-c2ccccc2)c1=O	0.891µM*	7.4	?	?	1.26µM*	23.5%
CCCCCOc1ccc(NC(=O)Cn2c(-c3nonc3N)nc3ccccc32)cc1	/	/	/	0.7%	/	/
COc1cccc(NC(=S)NC(=O)/C=C/c2ccc(F)cc2)c1	7.08µM*	-11.6	?	-0.4%	?	-3.1%
COc1ccc(-c2cc(-c3ccccc3)c(C#N)c(SCC(=O)Nc3ncc(C)s3)n2)cc1	19.7%	-19.5	?	-0.3%	9.2%	23.1µM*
COc1ccc(-c2n[nH]c(=S)n2/N=C/C=C/c2ccccc2OC)cc1	7.08µM*	-6.1	?	-7.3%	?	4.61µM*
COc1ccc(/C=C2\C(=O)NC(=S)N2C(=O)c2ccc(F)cc2)cc1	8.91µM*	8.9	2.5%	0.5%	11.2µM*	?
Cn1nc([N+](=O)[O-])c(C(C#N)c2ccccn2)c(Cl)c1=O (stereo not drawn)	10µM*	-26.9	?	?	?	?
O=C(NCc1nnc(SCc2ccc(C(F)(F)F)cc2)n1-c1ccccc1)C12CC3CC(CC(C3)C1)C2	14.1µM*	-3.3	5.1%	11.3%	?	16.4µM*
COc1cc(C(=O)N(C)CCOc2ccccc2)ccc1OCC(=O)Nc1cccc(C(F)(F)F)c1	/	0.4	14.3%	-19.9%	/	?
SMILES	RORg inh	Giardia kill	SW480 rerep	Chronic BCR inh	Gal4-VP16 FLuc	MCF10A rereplic
O=C1[C@H]2C(c3ccccc3)=NN(c3ccccc3)[C@H]2C(=O)N1c1ccccc1	13.1%	-20.0	-78.6%	0.4%	-4.3%	0.651µM*
O=C(NCCNC1CCC(c2ccccc2)CC1)c1cccs1 (stereo not drawn)	-10.4%	-3.4	?	1.8%	-1.8%	-0.2%
CSc1ncc(CN2CCc3c([nH]c4ccccc34)C2c2cccc(C)n2)cn1 (stereo not drawn)	0.1%	3.6	6.5%	2.4%	-13.6%	-11.1%
O=C1CC(NCCc2ccccc2)C(=O)N1CCc1ccccc1 (stereo not drawn)	3.5%	-0.1	-22.7%	?	22.7%	0.0%
CCOc1ccc(-n2cc(-c3ccccc3)c3c(N4CCN(c5ccccc5OC)CC4)ncnc32)cc1	/	/	/	-1.5%	/	/
CCn1nc(C(=O)Nc2nc(-c3ccccn3)cs2)c2ccccc2c1=O	/	28.5	-1.0%	4.3%	/	9.8%
Cc1ccc(/C=N/n2c(-c3ccncc3)n[nH]c2=S)cc1	8.91µM*	4.8	-2.2%	0.6%	12.6µM*	-2.5%
CCCCN(CC)S(=O)(=O)c1ccc(C(=O)N=c2sc3cc(NC(C)=O)ccc3n2C)cc1	?	11.0	7.31µM*	4.7%	-28.1%	10.3µM*
S=c1[nH]nc(-c2cc(-c3ccccc3)n[nH]2)n1/N=C/c1ccc(Cl)c(Cl)c1	10µM*	-15.4	-118.3%	?	7.94µM*	1.3%
Cc1ccc(-c2cc(C(=O)N/N=C/c3c[nH]c4ccccc34)[nH]n2)cc1	18.8%	-14.1	3.26µM*	?	?	?
CCCc1nn2c(N)c(/C=C3\C=Nc4ccccc43)c(=O)nc2s1	-17.1%	-8.3	-11.0%	6.0%	3.9%	?
Cc1ccc(/C=C/C(=O)Nc2ccc([N+](=O)[O-])cc2)o1	9.0%	2.0	-9.2%	18.6%	-21.0%	-3.3%
CCOC(=O)c1c(NC(=O)CSc2nnnn2-c2ccc3c(c2)OCO3)sc(C)c1C	-11.9%	3.9	?	-0.2%	-0.6%	0.0%
CC(Oc1ccc(Cl)cc1Cl)C(=O)N/N=C1\CCCc2ccccc21 (stereo not drawn)	-21.4%	2.2	-17.5%	12.2%	0.1%	-2.4%
CCOc1ccc(CCNC(=O)COC(=O)CCc2cc(OC)c(OC)c(OC)c2)cc1OCC	/	8.4	-6.5%	-16.7%	/	15.2%
O=C(O)C1OC1(c1ccccc1Cl)c1ccccc1Cl (stereo not drawn)	/	-0.5	-2.7%	/	/	2.0%
COc1ccc(C#Cc2c(-c3ccccc3)n(-c3ccccc3)c3ccc(CO)cc23)cc1	/	-23.7	?	?	/	20.6µM*
CC(=O)N1N=C(c2ccncc2)CC1c1ccccc1O (stereo not drawn)	?	6.9	-2.8%	-1.0%	-14.5%	2.9%
Cc1[nH]n(-c2ccccc2)c(=O)c1CCO	-33.5%	-4.2	-14.7%	0.3%	0.4%	0.2%
O=C(N/N=C\c1c(O)ccc2ccccc12)c1ccc(O)cc1	5.01µM*	5.9	?	?	5.62µM*	-0.9%
